# In the supplement of paper PMC8975748:
# Structures can show the parent of a compound that is named as a salt. ± gives the standard deviation of the averaged measurements.
# Experiments:
# [1] = tested on: Saccharomyces cerevisiae BY4741 SeMeCo community; test: mean cell size (pixel area) (pixels); higher = larger cells; details: 10 µM; 24 h; SM minimal medium
# In short: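 Mean cell pixel area per well was determined by automated confocal microscopy with Harmony analysis of paraformaldehyde-fixed cells. The cells, a Saccharomyces cerevisiae BY4741 community of four plasmids that each complement one auxotrophy and carry a fluorescent marker, were incubated for 24 h with drug at a final 10 µM in SM medium in 384-well plates. Numbers are averaged over 3 replicates. Same SeMeCo high-content imaging drug screen: Selleck FDA-approved drugs at 10 µM, 24 h in SM medium, 384-well plates, 3 replicates.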
# [2] = tested on: Saccharomyces cerevisiae BY4741 SeMeCo community; test: z-score of prototroph abundance vs DMSO median; higher = larger share of this subpopulation than in DMSO controls; details: 10 µM; 24 h; SM minimal medium; subpopulation (auxotrophy): Prototroph
# In short: (§1)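 A Saccharomyces cerevisiae BY4741 community carried four plasmids, each restoring one auxotrophy and encoding a distinct fluorescent protein. It was pre-grown overnight to OD600 1.0, diluted to 0.3, and 70 µl was added to 384-well plates acoustically predosed with library drugs (10 µM final), then grown 24 h in minimal SM medium. Cells were paraformaldehyde-fixed and imaged by automated confocal microscopy, with single-auxotroph fluorescent strains setting thresholds and autofluorescence correction. Each subpopulation's abundance was scored as a z-score against the vehicle-well median.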
# [3] = tested on: Saccharomyces cerevisiae BY4741 SeMeCo community; test: z-score of subpopulation abundance vs DMSO median, subpopulation auxotrophic for M; higher = larger share of this subpopulation than in DMSO controls; details: 10 µM; 24 h; SM minimal medium; subpopulation (auxotrophy): M
# In short: as §1
# [4] = tested on: Saccharomyces cerevisiae BY4741 SeMeCo community; test: z-score of subpopulation abundance vs DMSO median, subpopulation auxotrophic for U; higher = larger share of this subpopulation than in DMSO controls; details: 10 µM; 24 h; SM minimal medium; subpopulation (auxotrophy): U
# In short: as §1
# [5] = tested on: Saccharomyces cerevisiae BY4741 SeMeCo community; test: z-score of subpopulation abundance vs DMSO median, subpopulation auxotrophic for H; higher = larger share of this subpopulation than in DMSO controls; details: 10 µM; 24 h; SM minimal medium; subpopulation (auxotrophy): H
# In short: as §1
# [6] = tested on: Saccharomyces cerevisiae BY4741 SeMeCo community; test: z-score of subpopulation abundance vs DMSO median, subpopulation auxotrophic for LU; higher = larger share of this subpopulation than in DMSO controls; details: 10 µM; 24 h; SM minimal medium; subpopulation (auxotrophy): LU
# In short: as §1
# [7] = tested on: Saccharomyces cerevisiae BY4741 SeMeCo community; test: z-score of subpopulation abundance vs DMSO median, subpopulation auxotrophic for LM; higher = larger share of this subpopulation than in DMSO controls; details: 10 µM; 24 h; SM minimal medium; subpopulation (auxotrophy): LM
# In short: as §1
# [8] = tested on: Saccharomyces cerevisiae BY4741 SeMeCo community; test: z-score of subpopulation abundance vs DMSO median, subpopulation auxotrophic for HM; higher = larger share of this subpopulation than in DMSO controls; details: 10 µM; 24 h; SM minimal medium; subpopulation (auxotrophy): HM
# In short: as §1
# [9] = tested on: Saccharomyces cerevisiae BY4741 SeMeCo community; test: z-score of subpopulation abundance vs DMSO median, subpopulation auxotrophic for HU; higher = larger share of this subpopulation than in DMSO controls; details: 10 µM; 24 h; SM minimal medium; subpopulation (auxotrophy): HU
# In short: as §1
# [10] = tested on: Saccharomyces cerevisiae BY4741 SeMeCo community; test: z-score of subpopulation abundance vs DMSO median, subpopulation auxotrophic for HL; higher = larger share of this subpopulation than in DMSO controls; details: 10 µM; 24 h; SM minimal medium; subpopulation (auxotrophy): HL
# In short: as §1
# [11] = tested on: Saccharomyces cerevisiae BY4741 SeMeCo community; test: z-score of subpopulation abundance vs DMSO median, subpopulation auxotrophic for HLM; higher = larger share of this subpopulation than in DMSO controls; details: 10 µM; 24 h; SM minimal medium; subpopulation (auxotrophy): HLM
# In short: as §1
# [12] = tested on: Saccharomyces cerevisiae BY4741 SeMeCo community; test: z-score of subpopulation abundance vs DMSO median, subpopulation auxotrophic for HUM; higher = larger share of this subpopulation than in DMSO controls; details: 10 µM; 24 h; SM minimal medium; subpopulation (auxotrophy): HUM
# In short: as §1
# [13] = tested on: Saccharomyces cerevisiae BY4741 SeMeCo community; test: z-score of subpopulation abundance vs DMSO median, subpopulation auxotrophic for LUM; higher = larger share of this subpopulation than in DMSO controls; details: 10 µM; 24 h; SM minimal medium; subpopulation (auxotrophy): LUM
# In short: as §1
# [14] = tested on: Saccharomyces cerevisiae BY4741 SeMeCo community; test: z-score of subpopulation abundance vs DMSO median, subpopulation auxotrophic for HLUM; higher = larger share of this subpopulation than in DMSO controls; details: 10 µM; 24 h; SM minimal medium; subpopulation (auxotrophy): HLUM
# In short: as §1
# [15] = tested on: Saccharomyces cerevisiae BY4741 SeMeCo community; test: z-score of subpopulation abundance vs DMSO median, subpopulation auxotrophic for L; higher = larger share of this subpopulation than in DMSO controls; details: 10 µM; 24 h; SM minimal medium; subpopulation (auxotrophy): L
# In short: as §1
# [16] = tested on: Saccharomyces cerevisiae BY4741 SeMeCo community; test: z-score of subpopulation abundance vs DMSO median, subpopulation auxotrophic for UM; higher = larger share of this subpopulation than in DMSO controls; details: 10 µM; 24 h; SM minimal medium; subpopulation (auxotrophy): UM
# In short: as §1
SMILES,mean cell size [1],z-score of prototroph abundance [2],z-score of subpopulation abundance [3],z-score of subpopulation abundance [4],z-score of subpopulation abundance [5],z-score of subpopulation abundance [6],z-score of subpopulation abundance [7],z-score of subpopulation abundance [8],z-score of subpopulation abundance [9],z-score of subpopulation abundance [10],z-score of subpopulation abundance [11],z-score of subpopulation abundance [12],z-score of subpopulation abundance [13],z-score of subpopulation abundance [14],z-score of subpopulation abundance [15],z-score of subpopulation abundance [16]
O=C1CCc2ccc(OCCCCN3CCN(c4cccc(Cl)c4Cl)CC3)cc2N1 [Aripiprazole],12.3 ± 0.16,-0.84,0.38,0.55,0.82,0.61,1.05,0.47,1.26,1.38,0.77,0.36,1.32,0.56,–,–
CCCc1nn(C)c2c(=O)[nH]c(-c3cc(S(=O)(=O)N4CCN(C)CC4)ccc3OCC)nc12 [Sildenafil Citrate],12.4 ± 0.22,0.12,0.03,0.43,-0.22,0.51,–,0.01,-0.23,–,–,–,-0.09,-0.32,-0.61,0.49
O=C(O)C1=C(CSc2nnnn2CS(=O)(=O)O)CS[C@@H]2[C@H](NC(=O)[C@H](O)c3ccccc3)C(=O)N12 [Cefonicid sodium],12.47 ± 0.07,–,-0.38,0.61,0.28,0.98,-0.87,-0.77,0.75,–,–,–,–,0.08,-0.08,0.3
CN[C@H]1C(=O)N[C@@H]2Cc3ccc(cc3)Oc3cc4cc(c3O[C@@H]3O[C@H](C(=O)O)[C@@H](O)[C@H](O)[C@H]3NC(=O)CCCCCCCCC(C)C)Oc3ccc(cc3Cl)[C@@H](O)[C@@H]3NC(=O)[C@H](NC(=O)[C@@H]4NC(=O)[C@@H](NC2=O)c2cc(cc(O)c2Cl)Oc2cc1ccc2O)c1ccc(O)c(c1)-c1c(O[C@H]2O[C@H](CO)[C@@H](O)[C@H](O)[C@@H]2O)cc(O)cc1[C@@H](C(=O)NCCCN(C)C)NC3=O [Dalbavancin],12.8 ± 0.072,-0.15,-4.48,1.53,4.04,–,–,–,3.63,1.2,1.32,–,0.72,–,-0.21,-0.56
O=C(O)CCC(=O)c1ccc(-c2ccccc2)cc1 [Fenbufen],12.8 ± 0.18,-0.31,0.67,0.32,0.71,1.1,0.1,-0.02,0.87,0.57,0.59,0.23,-0.23,0.69,–,-0.92
CC(=O)NC[C@H]1CN(c2ccc(N3CCOCC3)c(F)c2)C(=O)O1 [Linezolid],12.51 ± 0.11,-0.12,-0.22,1.39,-0.56,0.78,0.19,-0.27,-0.11,-0.58,-0.75,0.01,-0.15,-0.36,–,0.29
COc1ccc2c3c1O[C@H]1C[C@@H](O)C=C[C@@]31CCN(C)C2 [Galanthamine HBr],11.87 ± 0.11,-0.57,1.78,–,0.1,–,-0.06,0.96,-0.13,-0.01,-0.5,0.61,-0.14,-0.98,-0.44,1.03
O=C1c2cccc3c2[C@H](CCC3)CN1[C@@H]1CN2CCC1CC2 [Palonosetron],12.2 ± 0.14,-0.11,-0.21,-0.35,-0.77,-0.39,-0.55,–,-0.06,-0.45,-0.49,0.12,0.34,-0.4,–,0.49
CC[C@H]1OC(=O)[C@H](C)[C@@H](O[C@H]2C[C@@](C)(OC)[C@@H](O)[C@H](C)O2)[C@H](C)[C@@H](O[C@@H]2O[C@H](C)C[C@H](N(C)C)[C@H]2O)[C@](C)(O)C[C@@H](C)C(=O)[C@H](C)[C@@H](O)[C@]1(C)O [Erythromycin],12.3 ± 0.15,-0.5,0.24,-1.28,1,–,1.38,0.91,-0.18,2.42,0.66,-0.16,1.19,0.28,1.96,-0.8
CCN1CCC[C@H]1CNC(=O)c1cc(S(N)(=O)=O)ccc1OC [Levosulpiride],12.5 ± 0.17,0.49,-0.33,0.41,–,0.1,–,-0.96,-0.27,–,-0.19,–,0.3,-0.54,–,0.08
C#CCN[C@@H]1CCc2ccccc21 [Rasagiline],–,0.01,-0.39,0.2,–,–,–,-0.4,0,-0.5,-0.17,-0.36,–,0.12,-0.1,0.58
COc1ccc(CC2c3cc(OC)c(OC)cc3CC[N+]2(C)CCC(=O)OCCCCCOC(=O)CC[N+]2(C)CCc3cc(OC)c(OC)cc3C2Cc2ccc(OC)c(OC)c2)cc1OC (stereo not given) [Atracurium Besylate],12.4 ± 0.24,–,–,-0.48,0.57,0.39,0.79,0.41,0.23,–,0.51,0.71,0.45,-0.07,1.52,-0.21
Cc1cccc(C)c1NC(=O)C1CCCCN1C (stereo not given) [Mepivacaine HCl],12.5 ± 0.31,-0.33,-0.34,1.52,-0.77,–,-0.76,-0.57,0.57,–,–,0.36,0.38,0.2,-0.36,2.17
CCCCCCCN(CC)CCCC(O)c1ccc(NS(C)(=O)=O)cc1 (stereo not given) [Ibutilide Fumarate],12.5 ± 0.2,0.2,-0.42,0.93,0.34,0.14,–,0.11,0.97,-0.89,-0.14,0.49,0.19,-0.72,–,0.25
Cn1c([N+](=O)[O-])cnc1COC(N)=O [Ronidazole],12.5 ± 0.033,1.22,–,0.01,-1.34,-0.22,-0.82,-1.32,–,-0.38,-0.96,-0.57,–,-0.24,-0.01,–
